From PubChem BioAssay
RE007 growth inh: less growth of the S. pombe RE007 Vpr strain; Potency, µM (titrated, usually from 92.2 µM), inactives show at the top dose activity change, negative = less growth, actives largely listed as inhibitors; S. pombe RE007 Vpr strain, BacTiter-Glo ATP luminescence, 24 h; 360,000 tested, 0.21% active; active = well fitted falling curve with a large enough effect; inconclusive = small, poorly fitted or top-dose-only effect; inactive = no such curve, though single readings can be large or run the other way; note: % is set by controls: 0 for no effect and ±100 for the full control effect; nearly all actives have a fitted effect of over 50% in size
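Fission yeast RE007 carrying one integrated HIV-1 vpr copy, seeded at OD 0.01 in PMG+AL medium with 23 nL pinned compound. Grown 24 h at 30 degrees; viability read by BacTiter-Glo luminescence after 5 min.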
LmPK inhibitor: inhibitors of Leishmania mexicana pyruvate kinase; Q27686; purified LmPK, Kinase-Glo ATP luminescence, 1 h; Potency, µM (top dose mostly 57.5 µM), for inactives: top-dose activity change, negative = inhibition, usual class: inhibitors; 290,000 tested, 0.37% active; note: % is set by controls: 0 for no effect and ±100 for the full control effect
Target sequence (Q27686 whole entry, looked up): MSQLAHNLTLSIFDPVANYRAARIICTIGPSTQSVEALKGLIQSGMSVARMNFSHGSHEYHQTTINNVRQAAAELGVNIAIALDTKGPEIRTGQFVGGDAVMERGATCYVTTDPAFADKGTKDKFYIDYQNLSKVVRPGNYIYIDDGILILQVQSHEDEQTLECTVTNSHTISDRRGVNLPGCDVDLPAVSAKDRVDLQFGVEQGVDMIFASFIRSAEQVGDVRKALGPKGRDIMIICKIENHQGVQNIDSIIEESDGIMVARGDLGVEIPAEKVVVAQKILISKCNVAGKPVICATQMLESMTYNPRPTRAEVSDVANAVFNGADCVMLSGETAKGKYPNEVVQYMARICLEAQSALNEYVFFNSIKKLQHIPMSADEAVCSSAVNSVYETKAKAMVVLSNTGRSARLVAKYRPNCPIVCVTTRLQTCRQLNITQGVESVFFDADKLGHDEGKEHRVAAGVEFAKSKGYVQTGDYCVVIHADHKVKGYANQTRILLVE
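0.1 nM LmPK, 0.5 mM PEP, 0.1 mM ADP; 50 mM imidazole pH 7.2, 7 mM MgCl2, 50 mM KCl; 1 h RT. Kinase-Glo luminescence readout, normalized to no-enzyme (full inhibition) and uninhibited wells.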
Tb PYK inh: inhibitors of Trypanosoma brucei pyruvate kinase; Potency, µM (highest dose often 76.8 µM), inactives show at the top dose activity, negative = inhibition, actives largely listed as inhibitors; AID 624173; TbPYK enzyme, Kinase-Glo Plus ATP luminescence, 45 min; 410,000 tested, 0.12% active; Q57TT1; note: % is set by controls: 0 for no effect and ±100 for the full control effect; nearly all actives have a fitted effect of over 50% in size
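TbPYK + substrate in 50 mM TEA pH 7.2, 100 mM KCl, 10 mM MgCl2, 0.05% BSA, 0.01% Tween-20; cpd pinned; ADP 130 uM final; 45 min RT; Kinase-Glo Plus 10 min; luminescence endpoint.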
NS1 function inh: influenza NS1 inhibition. Potency, µM (series often up to 46.1 µM), inactives show top-dose activity, positive = more growth. 270,000 tested, 0.4% active; calls by dose curve; note: actives are rising curves; nearly all actives have a fitted effect of over 50% in size
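Compounds were scored for reversing the slow growth caused by influenza A NS1 in S. cerevisiae, measured by optical density at 600 nm. Assay medium contained 2% galactose at pH 6.0; NS1-free yeast of the same strain were the positive control.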
AMA1 RON2 block: inhibitors of Plasmodium falciparum AMA1-RON2 interaction; Potency, µM (series often up to 58.2 µM), without a hit: top-dose activity change, negative = inhibition, usual class: inhibitors; AlphaScreen AMA1-biotinylated RON2 peptide binding; 360,000 tested, 0.2% active;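 note: 0% = vehicle wells and -100% = peptide control; nearly all actives have a fitted effect of over 45% in size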
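AMA1 (3D7) with his tag at 25 nM final met compounds first, then biotinylated RON2 peptide at 25 nM; detection used donor plus acceptor beads, 10 µg/mL apiece, read by AlphaScreen after 30 min at room temperature.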
An asterisk follows results filed as active; ? = inconclusive; nt = not tested or not shown; [ ] = another dose, or the depositor's remark. Most compounds without a hit are left out; they make up all but 0.92% or so of the library. Unless noted, calls come from the whole dose curve; as a rule, active = well fitted curve in the direction sought with a large enough effect; inconclusive = small, poorly fitted or top-dose-only effect, or another doubt; inactive = no such curve, though single readings can be large; an effect the other way counts as inactive or inconclusive. Potency is the fitted concentration of half-maximal effect.

SMILES | RE007 growth inh | LmPK inhibitor | Tb PYK inh | NS1 function inh | AMA1 RON2 block
Cc1cc(C)cc(-n2c(SCC(=O)Nc3ccccc3F)nc3c(oc4ccccc43)c2=O)c1 | nt | nt | 1% | nt | nt
Cn1c(=Nc2ccc(N3CCOCC3)cc2)ccc2ccccc21 | -4% | -2% | 4% | 7% | 5%
CCCCCc1cc(O)c2c(c1)OC(C)(C)c1ccc(C)cc1-2 | nt | nt | 9% | nt | nt
CC(=O)c1sc(NC(=O)c2ccccc2F)nc1C | -26% | 14µM* | -9% | -15% | -21%
N#CC(C#N)=c1ccc2c(c1)N1C3=C(CCCC3)CC3CCCCC31N=2 (stereo unspecified) | -9% | 18µM* | ? | -81% | ?
C[C@]12C=CC(=O)C=C1[C@@H](F)C[C@@H]1[C@@H]2[C@@H](O)C[C@@]2(C)[C@H]1CC[C@]2(O)C(=O)CO | nt | nt | -9% | nt | nt
S=c1[nH]nc(-c2ccc3ccccc3n2)n1-c1ccc2c(c1)OCCO2 | -3% | 8.9µM* | 4.5µM* | 2% | 60%
S=c1[nH]nc(CCc2nc3ccccc3[nH]2)n1-c1cccc(Cl)c1 | 2% | 10µM* | ? | 0% | 54%
COc1ccc(N=Cc2c(O)c3ccccc3oc2=O)cc1 | -9% | 16µM* | -16% | 2% | 14%
CC(=O)Nc1ccc(-c2cn3cc(C)ccc3n2)cc1 | -7% | -12% | 1% | 2% | 0%
O=C(Nc1ccccc1)c1cccc(C(=O)Nc2ccccc2)n1 | -4% | 0% | -2% | 12% | 3%
CCc1cc(OC)c(CC(C)N)cc1OC (stereo unspecified) | nt | nt | -6%[157 µM] | nt | nt
CSC1=NSC2=NC(=O)/C(=C/c3coc4ccccc4c3=O)C(=N)N12 | 40µM* | 0% | -11% | -12% | 10%
COC(=O)c1ccc2nc(-c3ccco3)c(Cc3ccc(C)cc3)n2c1 | -16% | nt | ? | nt | -17%
COc1ccc(OC)c(N=Cc2c(O)c3ccccc3oc2=O)c1 | -2% | 0% | -1% | -2% | 16%
CN(C)c1ccc(NC(=O)c2cccc(C(=O)Nc3ccc(N(C)C)cc3)n2)cc1 | -13% | -24% | -13% | 16% | 10µM*
CC[n+]1c(/C=C/C=C/c2ccc(N(C)C)cc2)sc2ccccc21 | 6.3µM* | 16µM* | ? | -73% | 18µM*
Cc1ccc(C(=O)Nc2ccc3c(c2)OCO3)cc1 | -13% | 22µM* | -17% | -53% | 17%
N[C@@H](CC1=CS(=O)(=O)c2ccc(Cl)cc21)C(=O)O | nt | nt | nt | 8% | nt
Cc1ccc2oc3nc(C)c(C(=O)O)cc3c(=O)c2c1 | -19% | 16µM* | ? | 3% | -3%
CCCCCCOc1ccc(N2C(=O)CC(SCCN)C2=O)cc1 (stereo unspecified) | -13% | -12% | -2% | 12% | -20%
CCc1nn(CC(=O)NCCc2ccc(Cl)cc2)c(=O)c2cc3c(OC)cccc3n12 | nt | nt | -4% | nt | nt
Clc1cccc(Cc2c(-c3ccco3)nc3ccc(Cl)cn23)c1 | ? | nt | 20µM* | nt | -21%
CC(=O)c1cc2c(=O)c3cc(C)ccc3oc2nc1C | -14% | 14µM* | -16% | -60% | 5%
S=c1[nH]nc(-c2ccc(Cl)cc2)n1-c1cccnc1 | 23% | 11µM* | ? | 3% | 20%
SMILES | RE007 growth inh | LmPK inhibitor | Tb PYK inh | NS1 function inh | AMA1 RON2 block
CO[C@@H]1/C=C\O[C@]2(C)Oc3c(C)c(O)c4c(O)c(cc(O)c4c3C2=O)NC(=O)/C(C)=C\C=C/[C@H](C)[C@@H](O)[C@H](C)[C@H](O)C(C)[C@H](OC(C)=O)[C@@H]1C (stereo partly specified) | nt | nt | nt | -11% | nt
O=S(=O)(O)c1cc(O)c2cc(Nc3ccccc3)ccc2c1 | -25% | nt | ? | nt | -20%
Cc1ccc(C(=O)Nc2ccc3c(c2)OCO3)o1 | ? | 18µM* | ? | -1% | 1%
O=C(Nc1ccccc1C(=O)N/N=C/c1ccccc1)c1ccco1 | -25% | -3% | 3% | -9% | 0%
Cc1cccc(-n2c(C)n[nH]c2=S)c1 | -4% | -29% | ? | 14% | -3%
Cc1cc(Cc2cc(C)c(N)cc2C)c(C)cc1N | 5% | 7% | 2% | 3% | -15%
N[C@H](Cc1c[nH]c2ccccc12)P(=O)(O)O | nt | nt | nt | -3% | nt
CCCCCCCC(=O)CC[C@H]1[C@@H](C/C=C/CCCC(=O)OC(C)C)[C@@H](O)C[C@H]1O | nt | nt | -8% | nt | nt
